An excerpt weighted towards active compounds, which were near 11% of everything screened.
JMJD2A Tudor – inhibitors of human JMJD2A Tudor domain. O75164. AlphaScreen JMJD2A-Tudor / H3K4me3 peptide binding. Potency, µM (doses to about 114 µM), hits mostly inhibitors. 390,000 compounds, 4.4% hits. AID 504339; further: nearly all actives have a fitted effect of over 50% in size
L3MBTL1 block – blocks human L3MBTL1; Q9Y468; Potency, µM (doses to about 57.1 µM), usual class: inhibitors; AlphaScreen L3MBTL1–H3K9me1 peptide binding; 230,000 compounds, 0.66% hits; AID 485360; further: nearly all actives have a fitted effect of over 60% in size
Target sequence (Q9Y468 whole entry, looked up): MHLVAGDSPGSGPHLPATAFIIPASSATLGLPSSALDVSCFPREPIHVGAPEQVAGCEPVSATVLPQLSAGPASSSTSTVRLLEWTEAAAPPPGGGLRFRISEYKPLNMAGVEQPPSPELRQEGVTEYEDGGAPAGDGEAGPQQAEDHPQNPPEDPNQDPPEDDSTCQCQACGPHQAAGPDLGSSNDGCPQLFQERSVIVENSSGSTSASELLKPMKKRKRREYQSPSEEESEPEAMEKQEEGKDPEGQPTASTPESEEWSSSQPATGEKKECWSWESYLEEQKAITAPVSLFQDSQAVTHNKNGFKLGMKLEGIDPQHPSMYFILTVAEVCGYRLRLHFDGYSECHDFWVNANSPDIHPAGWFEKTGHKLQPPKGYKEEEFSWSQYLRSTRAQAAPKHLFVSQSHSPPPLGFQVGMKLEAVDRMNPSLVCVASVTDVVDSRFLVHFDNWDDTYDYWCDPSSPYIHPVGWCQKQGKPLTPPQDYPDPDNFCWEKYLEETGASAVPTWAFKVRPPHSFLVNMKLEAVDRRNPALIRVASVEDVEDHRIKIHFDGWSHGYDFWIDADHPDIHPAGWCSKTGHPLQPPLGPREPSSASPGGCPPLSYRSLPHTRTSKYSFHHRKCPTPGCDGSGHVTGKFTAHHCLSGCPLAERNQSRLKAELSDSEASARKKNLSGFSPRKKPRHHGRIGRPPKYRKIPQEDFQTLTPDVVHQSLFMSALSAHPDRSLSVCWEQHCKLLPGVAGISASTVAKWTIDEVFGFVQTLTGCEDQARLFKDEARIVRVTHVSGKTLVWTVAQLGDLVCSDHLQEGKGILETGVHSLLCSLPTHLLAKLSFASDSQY
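Read-out is AlphaScreen signal from streptavidin donor and nickel chelate acceptor beads (10 ug/mL final each) bridging L3MBTL1 (50 nM) and biotinylated K9-monomethylated H3(1-15) peptide (75 nM), after 30 min compound exposure at room temperature.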
HP1b chromo inh – inhibitors of HP1-beta chromodomain binding to methylated histone tails | Potency, µM (series often up to 114 µM), hits mostly inhibitors | AlphaScreen HP1-beta / biotin-H3K9me3 peptide binding | P83916 | AID 540317 | 390,000 compounds, 0.56% hits; further: nearly all actives have a fitted effect of over 70% in size
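HP1-beta protein (50 nM final) preincubated 30 min at room temperature with biotinylated H3(1-18)K9me3 peptide (50 nM) in PBS pH 7.4, 0.01% Tween-20, then compound added for 30 min. AlphaScreen streptavidin donor/nickel chelate acceptor beads (10 ug/mL final), 30 min dark, luminescence read.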
PI5P4Ka inh – PI5P4K alpha (human) kinase inhibition. PI5P4Kalpha enzyme, ADP-Glo luminescence, 60 min; hits give low values. AID 652105. max response, %. 330,000 compounds, 1.2% hits. P48426; active means max response of -50% or lower; inconclusive means between -30% and -50%; inactive means -30% or higher; further: value at the top dose of about 77 µM
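Controls without substrate or without enzyme flank wells where PI5P4Kalpha converts substrate using 5 microM ATP (final). Incubation lasts 60 minutes at room temperature; ADP formed is read by ADP-Glo luminescence.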
BAZ2B block – inhibitors of human BAZ2B bromodomain. Q9UIF8. AlphaScreen BAZ2B-H3K14Ac peptide displacement. Potency, µM (highest dose often 114 µM), usual class: inhibitors. 360,000 compounds, 4.4% hits; further: nearly all actives have a fitted effect of over 60% in size
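BAZ2B (50 nM) with biotin-H3(5-23)K14Ac peptide (50 nM) in PBS pH 7.4, 0.01% Tween-20, preformed 30 min, then compound 30 min at room temperature; top concentration 110uM. AlphaScreen streptavidin donor/nickel chelate acceptor beads (10 ug/mL final), 20 min dark, signal read.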
G9a inh – inhibitors of human histone lysine methyltransferase G9a; Potency, µM (top dose mostly 102 µM), actives largely listed as inhibitors; 350,000 compounds, 8.8% hits; G9a H3K9 monomethylation, AlphaScreen, 2 h; further: nearly all actives have a fitted effect of over 75% in size
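Enzyme 20 nM + cpd, 15 min RT; add b-H3K9 pep 500 nM / SAM 20 uM; 2 h RT; anti-H3K9me1 Ab 0.5 ug/mL + SA donor / anti-rabbit acceptor beads 20 ug/mL each, 10 min; AlphaScreen read.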
Of the large screens only hits and unclear results are named; the others gave an inactive call; ! = not confirmed by another sample. Unless noted, the call rests on the fitted dose curve; in most records, active means well fitted inhibition curve with a large enough effect; inconclusive means small, poorly fitted or top-dose-only effect; inactive means no such curve, though single readings can be large or run the other way.

Cc1cc(C(=O)OCC(=O)Nc2ccccc2F)c(C)n1C1CC1	G9a inh 50.1µM
CN1CCN(CC#CCOc2ccc(Cl)cc2)CC1	JMJD2A Tudor 7.94µM, HP1b chromo inh inconclusive, BAZ2B block 39.8µM, G9a inh 11.2µM
CCN(CC)P(=O)(Nc1ccc(Br)cc1)c1c(C)nn(CCC#N)c1NC(=O)c1ccc(Cl)cc1 (stereo unspecified)	none (no result: L3MBTL1 block)
CCc1ccc(NC(=O)CN2C(=O)C3(SCC(=O)N3c3ccc(F)c(F)c3)c3ccccc32)cc1 (stereo unspecified)	G9a inh inconclusive (no result: L3MBTL1 block, PI5P4Ka inh)
CCN1CCN(c2ccc(N)cc2C)CC1	JMJD2A Tudor inconclusive, BAZ2B block inconclusive, G9a inh 31.6µM
Nc1ccc2ccc3cccc[n+]3c2c1	G9a inh 35.5µM
C[N+]1(C)CCN(c2ccccc2)CC1	JMJD2A Tudor 44.7µM, G9a inh 8.44µM!
CCCCn1c(O)c(C=Nc2c(C)n(C)n(-c3ccccc3)c2=O)c(=O)[nH]c1=O	G9a inh 56.2µM
CC(=NCCCN1CCOCC1)c1c(O)n(Cc2ccccc2)c(=O)[nH]c1=O	none
CC(N)[C@H](O)c1ccc(O)c(O)c1 (stereo partly specified)	JMJD2A Tudor 14.1µM, G9a inh 14.1µM (no result: L3MBTL1 block, HP1b chromo inh, PI5P4Ka inh, BAZ2B block)
CN1CCN(c2ccc(N)cc2)CC1	JMJD2A Tudor inconclusive, BAZ2B block inconclusive, G9a inh 12.6µM (no result: L3MBTL1 block)
O=C(COC(=O)c1cccnc1Cl)NCCc1ccc(F)cc1	none (no result: BAZ2B block, G9a inh)
COc1ccc(OC)c(C(Nc2ccccc2)P(=O)(OC(C)C)OC(C)C)c1 (stereo unspecified)	G9a inh inconclusive
CCCCn1c(O)c(C(CC)=NCCN2CCOCC2)c(=O)[nH]c1=O	BAZ2B block inconclusive, G9a inh inconclusive (no result: L3MBTL1 block, PI5P4Ka inh)
COc1ccc(NC2CC(=O)N(C(C)C)C2=O)cc1 (stereo unspecified)	G9a inh 22.4µM (no result: PI5P4Ka inh)
Cn1cc(C(=O)c2ccccc2)c2ccccc21	none (no result: L3MBTL1 block)
CCCCC/C=C\C/C=C\C/C=C\C/C=C\CCCC(=O)NC1CC1	none (no result: JMJD2A Tudor, L3MBTL1 block, HP1b chromo inh, PI5P4Ka inh, BAZ2B block)
CC1=CC(=O)NP(=O)(Oc2ccc3ccccc3c2)N1 (stereo unspecified)	JMJD2A Tudor 44.7µM, HP1b chromo inh 14.1µM, G9a inh 3.55µM (no result: BAZ2B block)
CCOC(=O)Cn1c(=O)oc2cc(S(=O)(=O)NC3CCCc4ccccc43)ccc21 (stereo unspecified)	G9a inh inconclusive (no result: L3MBTL1 block)
CCC(=NCCN1CCOCC1)c1c(O)n(-c2ccccc2C)c(=O)[nH]c1=O	G9a inh 28.2µM
O=C1c2ccccc2-c2cccc3cccc1c23	JMJD2A Tudor 56.2µM (no result: L3MBTL1 block, BAZ2B block)
Cc1noc(C)c1C(=O)N1CCC2(CCCN(CC(C)C)C2)CC1	none (no result: JMJD2A Tudor, L3MBTL1 block, HP1b chromo inh, PI5P4Ka inh, BAZ2B block)
CCN1CCN(Cc2ccc(C)cc2C)CC1	BAZ2B block inconclusive, G9a inh 56.2µM
c1ccc(N2CC3(CCNCC3)C2)cc1	none (no result: JMJD2A Tudor, L3MBTL1 block, HP1b chromo inh, PI5P4Ka inh, BAZ2B block)
CCCCn1c(O)c(C=NCCCN(CC)CC)c(=O)[nH]c1=O	none (no result: BAZ2B block)
c1cnc(N2CCCC3(CCNCC3)C2)nc1	none (no result: JMJD2A Tudor, L3MBTL1 block, HP1b chromo inh, PI5P4Ka inh, BAZ2B block)
COc1ccc(CNC(=O)/C=C/c2ccc3[nH]cc(CCN(C)C)c3c2)cc1	BAZ2B block inconclusive, G9a inh 39.8µM! (no result: L3MBTL1 block)
CN(CCc1nnc(N)s1)[N+](=O)[O-]	G9a inh 22.4µM
COC(=O)c1ccc(NS(=O)(=O)NC(=O)c2cn(C)c3ccccc23)cc1	BAZ2B block inconclusive, G9a inh 79.4µM (no result: L3MBTL1 block)
CCOC(=O)C(NC(C)=O)C(OC(C)=O)c1cccc(N(CCCl)CCCl)c1 (stereo unspecified)	G9a inh 14.1µM
C[C@@H](N)[C@@H](O)c1ccc(O)c(O)c1	G9a inh 2µM (no result: JMJD2A Tudor, L3MBTL1 block, HP1b chromo inh, PI5P4Ka inh, BAZ2B block)
CN(C)CCN(C)CCc1ccc(Cl)c(Cl)c1	none (no result: JMJD2A Tudor, L3MBTL1 block, HP1b chromo inh, PI5P4Ka inh, BAZ2B block)
C=C(C)[C@]12C[C@@H](C)[C@@]34OC(Cc5ccccc5)(O[C@@H]1[C@@H]3C=C(COC(=O)Cc1cc(I)c(O)c(OC)c1)C[C@]1(O)C(=O)C(C)=C[C@@H]41)O2	none (no result: JMJD2A Tudor, L3MBTL1 block, HP1b chromo inh, PI5P4Ka inh, BAZ2B block)
CC(C)=CCCC1(C)C=Cc2c(O)c3c(c(CC=C(C)C)c2O1)OC12C(CC4CC1C(C)(C)OC2(C/C=C(/C)C(=O)O)C4O)C3=O (stereo unspecified)	none (no result: JMJD2A Tudor, L3MBTL1 block, HP1b chromo inh, PI5P4Ka inh, BAZ2B block)
Cc1c(N=Cc2c(O)n(Cc3ccccc3)c(=O)[nH]c2=O)c(=O)n(-c2ccccc2)n1C	none
CC/C(=N\NC(=O)c1ccccc1)c1c(O)n(Cc2ccccc2)c(=O)[nH]c1=O	HP1b chromo inh inconclusive, PI5P4Ka inh -85.4, G9a inh inconclusive
CC(C)CN1CC[C@@]2(CCCN(C(=O)c3ccncc3)C2)C1	none (no result: JMJD2A Tudor, L3MBTL1 block, HP1b chromo inh, PI5P4Ka inh, BAZ2B block)
CCCCn1c(O)c(C=NCCN2CCCCC2)c(=O)[nH]c1=O	G9a inh 79.4µM
c1cnc(N2CCNCC2)nc1	JMJD2A Tudor inconclusive, BAZ2B block inconclusive, G9a inh 17.8µM
Cc1cc(C(=O)CS(=O)c2ccc(F)cc2)cc(C)c1OC(=O)N(C)C (stereo unspecified)	G9a inh 39.8µM
O=C(Oc1ccccc1)N1CCC2(CC1)CN(C(c1ccccc1)c1ccccc1)C2	none (no result: JMJD2A Tudor, L3MBTL1 block, HP1b chromo inh, PI5P4Ka inh, BAZ2B block)
OCCCc1ccc(O)c(O)c1	JMJD2A Tudor 39.8µM, HP1b chromo inh inconclusive
COc1ccc2[nH]cc(CCN(C)C)c2c1	L3MBTL1 block inconclusive, G9a inh 56.2µM!

Screens: PubChem, National Center for Advancing Translational Sciences (NCATS)
